Only a selection was taken, and hits are over-represented in it overall.
aSyn 5UTR act = Activators working through SNCA 5'UTR binding (MLPCN). 300,000 compounds, 7.1% hits. alpha-synuclein 5'UTR reporter, activators screen. activity score, % (tested at 7.5 µM), hits read low. AID 1814; in the data active = activity score below about -60%
Large screens that a line does not name were inactive.

N=C1C(c2nc3ccccc3[nH]2)=C(O)CN1C1CCCCC1	aSyn 5UTR act -116
Fc1ccc(NC(=S)NN=C2CCCCCC2)cc1	aSyn 5UTR act -75
CC(C)CN1CCC(=O)N(CCSc2ccccc2)CC1	aSyn 5UTR act -107
O=C(NCc1cccnc1)c1ccc(-c2ccccc2[N+](=O)[O-])o1	aSyn 5UTR act -64.4
N#C/C(=N\Nc1ccc(Br)cc1)C(=N)N1CCOCC1	aSyn 5UTR act -123
CCOC(=O)c1c(C)[nH]c(C(=O)N/N=C\c2ccccc2Cl)c1C	aSyn 5UTR act -63.7
CC(=O)c1csc(COc2ccccc2)n1	aSyn 5UTR act -109
CNC(C)C#Cc1ccc2oc3cc(C)c(C)cc3c(=O)c2c1 (stereo unspecified)	aSyn 5UTR act -196
CC1CCCN(C(=O)COc2ccc3c(c2)OCO3)C1 (stereo unspecified)	aSyn 5UTR act -69
CCC(C)NC(=O)Cn1c(COc2ccc(Cl)cc2Cl)nc2ccccc21 (stereo unspecified)	aSyn 5UTR act -122
Cc1ccc(C(=O)/C=C/c2c[nH]c3ccccc23)cc1	aSyn 5UTR act -237
Cc1ccc(NC(=S)N2CCCCCC2)cc1	aSyn 5UTR act -94
N/C(=N\OC(=O)c1cccc(Br)c1)c1ccc(Br)cc1	aSyn 5UTR act -96
O=C(/C=C/c1ccco1)Nc1ccc(Oc2ccc(Cl)cc2)cc1	aSyn 5UTR act -203
COc1ccc(C(=O)NCCS(=O)(=O)NCCc2ccccc2)cc1	aSyn 5UTR act -72
Cc1cn(-c2cc(C(=O)Nc3ccc(C)c(NC(=O)C(=O)c4c[nH]c5ccccc45)c3)cc(C(F)(F)F)c2)cn1	none
COc1ccc(-n2cnc3cc(NCc4cccs4)ccc32)cc1	aSyn 5UTR act -69
Cc1cc2oc(=O)cc(CN(C)Cc3ccccc3F)c2cc1Cl	aSyn 5UTR act -80
CCSc1nc2ccccc2n1C(=O)/C=C\c1ccc(OC)c(OC)c1	aSyn 5UTR act -112
NC(=O)[C@@H]1CCCN1C(=O)c1ccc2oc(CCc3ccccc3)nc2c1	aSyn 5UTR act -63
CCOc1ccc2c(c1)sc(=NC(=O)C1CC1)n2C	aSyn 5UTR act -215
Cc1ccc(O)c(NC(=O)c2noc3c2CCCCC3)c1	aSyn 5UTR act -184.4
CC(=C/c1ccccc1)/C=C1/SC(N2CCOCC2)=NC1=O	aSyn 5UTR act -101.8
CCOc1ccc(C(=O)CSc2nnc(N)s2)cc1	aSyn 5UTR act -74.2
CC1(C)CC(=O)c2c(O)cc(OCc3ccc([N+](=O)[O-])cc3)cc2O1	aSyn 5UTR act -150
CCN1CCN(Cc2ccc(NC(=O)Nc3ccccc3Cl)cc2)CC1	aSyn 5UTR act -87
Cn1c2ccccc2c(=O)c2cc(C#Cc3ccc(N)cc3)ccc21	aSyn 5UTR act -89.1
COC(=O)c1cnc(SCc2ccc(Cl)cc2)n1C	aSyn 5UTR act -70
O=C(/C=C/Nc1ccc(Oc2ccccc2Cl)cc1)c1ccco1	aSyn 5UTR act -184
CC1=NN(c2ccccc2)C(=O)/C1=C/c1ccc[nH]1	aSyn 5UTR act -181
O=C(Nc1ccc2c(c1)OCO2)c1c(F)cccc1F	aSyn 5UTR act -125
Cc1ccc(CNC(=O)C2CC(c3cccc([N+](=O)[O-])c3)=NO2)o1 (stereo unspecified)	aSyn 5UTR act -88
CC1CCCC(C)N1C(=O)c1cc(-c2ccc(Cl)c(Cl)c2)on1 (stereo unspecified)	aSyn 5UTR act -173.5
NNc1nc2c(F)cccc2s1	aSyn 5UTR act -281
Cc1ccc(-n2nnc(-c3ccnc4ccccc34)n2)cc1	aSyn 5UTR act -191
Cc1cccc(-c2noc(Cc3ccc(Cl)cc3)n2)c1	aSyn 5UTR act -98
O=C(NC(=S)NCc1nc2ccccc2[nH]1)c1ccccc1F	aSyn 5UTR act -143.4
Cc1ccc(S(=O)(=O)Nc2cccc(C(=O)NCc3cccnc3)c2)cc1F	aSyn 5UTR act -73
Nc1c(C(=O)c2cccs2)oc2ccccc12	aSyn 5UTR act -99
CN(C)c1ccc(C(=O)c2ccc(N(C)C)c3ccccc23)cc1	none
COC(=O)c1ccc(N2CCCCC2)c(N)c1	aSyn 5UTR act -92
O=C(CN1CCCC1)Nc1nc(-c2ccc3c(c2)CCN3C(=O)c2ccccc2F)cs1	aSyn 5UTR act -123.5
COC(=O)c1ccc(C(=O)N=c2sccn2C)cc1	aSyn 5UTR act -148
CCOc1ccc(NC(=O)Nc2nnc(CC)s2)cc1	aSyn 5UTR act -105
O=C(OCn1ncc(Br)c(Br)c1=O)c1ccc(F)cc1	none
CCC(NC(=O)c1cc(COc2ccc(Cl)cc2OC)on1)c1ccncc1 (stereo unspecified)	aSyn 5UTR act -120.8
NC(=O)C1CCN(C(=S)c2ccc(-c3ccc(Br)cc3)o2)CC1	aSyn 5UTR act -126.5
COc1ccccc1C(=O)COC(=O)/C=C/c1ccccc1	aSyn 5UTR act -69
O=C1c2cccc3c(N4CCCCC4)ccc(c23)C(=O)N1c1cccc(O)c1	aSyn 5UTR act -78
Cn1nnnc1SCc1csc(Nc2ccccc2)n1	aSyn 5UTR act -109
O=C(/C=C/c1ccccc1)Nc1scc(-c2ccccc2)c1C(=O)O	aSyn 5UTR act -84.2
O=C(Nc1nc(COc2ccccc2)cs1)C12CC3CC(CC(C3)C1)C2	aSyn 5UTR act -147
Cc1cccc(-c2ncc(S(=O)(=O)C(C)(C)C)c(N)n2)c1	aSyn 5UTR act -84
Cc1ccc2c(c1)sc1nc(=O)n(-c3cccc(Cl)c3)c(=O)n12	aSyn 5UTR act -209
Cc1cc(Cl)c2oc(C(=O)N3CCN(c4cccc(C)n4)CC3)c(C)c2c1	aSyn 5UTR act -126.6
CCOc1ccc2c(c1)nc(SCC(=O)c1cccs1)n2C	aSyn 5UTR act -67
C=CCN1c2ccccc2[C@]23C[C@@H](C(=O)OC)N(C(=O)c4cc(C)oc4C)C2=NC(C(=O)OC)=C(C(=O)OC)[C@H]13	aSyn 5UTR act -62
Cn1ccsc1=NC(=O)c1ccc(CS(C)(=O)=O)cc1	aSyn 5UTR act -66
O=C1NC(=S)N/C1=C/c1cccc2ccccc12	aSyn 5UTR act -129.3
O=C(Nc1nc2c(F)cc(F)cc2s1)C1CCN(C(=O)c2ccc(F)cc2)CC1	aSyn 5UTR act -162
CC(=O)Nc1sc(N/N=C\c2ccccc2F)nc1-c1cccs1	aSyn 5UTR act -184
Cc1ccnc(NC(=O)C2COc3ccccc3O2)c1 (stereo unspecified)	aSyn 5UTR act -97.1
N#C/C(=C\C=C\c1ccccc1)C(=O)NCc1cccnc1	aSyn 5UTR act -70.4
Cc1oc(=O)c(NC(=O)c2ccccc2)cc1C(=O)c1ccccc1	aSyn 5UTR act -205.3
CC1CCN(c2c([N+](=O)[O-])nn(-c3ccc4c(c3)OCCO4)[n+]2[O-])CC1	aSyn 5UTR act -97.5
COc1ccc(Cl)cc1C(=O)Nc1nc2ccc(S(C)(=O)=O)cc2s1	aSyn 5UTR act -73
c1ccc(CCNc2nc(-c3ccccn3)cs2)cc1	aSyn 5UTR act -157.7
c1ccc(Nc2cccc(Nc3ccccc3)n2)cc1	aSyn 5UTR act -125
Cc1ccc(C(=O)CSc2nnc(N)s2)c(C)c1	aSyn 5UTR act -92.0
CCCCn1nnc(NC(=O)c2ccc(-c3ccccc3)cc2)n1	aSyn 5UTR act -128.8
O=C(N/N=C/c1cccc([N+](=O)[O-])c1)c1ccc2c(c1)OCCO2	aSyn 5UTR act -126
CNc1nc(-c2ccc3c(c2)CCN3C(=O)c2ccccc2C)cs1	aSyn 5UTR act -88
O=C(Nc1ccccc1F)c1ccc(-c2cccc([N+](=O)[O-])c2)o1	aSyn 5UTR act -141.0
Cc1nonc1NC(=O)c1oc2ccc(F)cc2c1C	aSyn 5UTR act -73
Cc1ccsc1/C=N/NC(=O)c1c[nH]c2ccccc12	aSyn 5UTR act -122
O=C(CSCc1cccc(Br)c1)N1CCOCC1	aSyn 5UTR act -67
O=[N+]([O-])c1ccc(N2CCN(c3ccccc3F)CC2)nc1	aSyn 5UTR act -66
COc1ccc(C#Cc2ccc3c(c2)c(=O)c2ccccc2n3C)cc1	aSyn 5UTR act -124.6
Cc1ccc(NC(=O)N2CCc3ccccc3C2)cc1C	aSyn 5UTR act -152

Source: PubChem
